Reference: the supplement of paper PMC6555819

Each sequence was assayed on VDR:RXRa (NR concentration 270 nM, RXRa partner concentration 90 nM) (assay: PBM binding z-score (relative to random genomic background probes); higher = stronger binding; sequences stand for … in GC…GCGATTGACAGCGTAGAATGAAGG).
Method: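 Protein-binding microarray (Agilent 4x180K custom design, double-stranded 60-nt probes: 5' GC cap, 34-nt variable region, 24-nt constant primer region; full probe sequence given). Purified or IVT nuclear receptor:RXRα heterodimers (3:1 NR:RXRα, mostly 270:90 nM) or homodimers were incubated for 1 h in PBS with 2% milk and no ligand, then detected with Alexa488 antibodies. Fluorescence from o1-orientation probes (~5 replicates averaged) was converted to z-scores against 500 random hg19 background probes. Variable regions are seed direct-repeat (DR0–DR5) sites, all their single-nucleotide variants and half-site ablations.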
In the case of CCTGCTAGGTCATGGTCAGCTCATCTACAGTATG, the PBM binding z-score is reported as 1.8.
Work on AGTCAAAGTTCACTAAGTAACGTAAGATTCAGCT yielded a PBM binding z-score of 3.9.
Work on CCTGCAAGGTCAATGGTCAGCTAAAGCAGCTCGC yielded a PBM binding z-score of 3.76.
For AGAACGAGGGCAAGCTGAGTTGATAGCAGAGTAG, the PBM binding z-score was 1.37.
TGAATGAGGTGATAAGATCAGGGAACGTTGCAAA was tested, and the PBM binding z-score was -0.169.
With ATCTCTAGGTAACAAGTTTAGTGAAAGAGAGGAC the PBM binding z-score was 0.823.
For CCGACTGGGGCAGAAAGGTTGCCATACCATCCGG, the PBM binding z-score was -0.0793.
Work on ATCGAAAGGGCGAGGTGAGTATAGAGAAAGGGAA yielded a PBM binding z-score of 0.361.
For TCGGCTAGGTCAGTTGGTCAGCTAACGAGCTGCC, the PBM binding z-score was 0.16.
With ACTAGCAGACCAAGGGTCACTCAAGATTAGTCCG the PBM binding z-score was 2.58.
Work on GCGACAGGGGCATCAGCAGGTTACCATAACTTAA yielded a PBM binding z-score of 0.517.
TCTTGTAGATTAACAGGAGGTTAAGAAAGATCGA showed a PBM binding z-score of 0.91.
In the case of CGAAGTAGGTCAAGGACAGTGAATCTCCGCACGC, the PBM binding z-score is reported as 1.52.
With CCTAGCAGGCCAGGGTCACTGAAGCATTTCGCTT the PBM binding z-score was 2.68.
With GGAACGAGGCCAAAGTTGATAGCATCTGTCGACG the PBM binding z-score was -0.112.
Work on CCTAGATGGTCAAGGTCACACACGCTATAGGTAC yielded a PBM binding z-score of 4.15.
Work on GTGACTGGGGCAAAGCAGGTTACCATAAGGTTGG yielded a PBM binding z-score of 0.488.
With AATACAGGGTCCCTAGGCCAGAGTAGGTACGAAT the PBM binding z-score was -0.389.
For CTACCAAGGTGAACAAGGGCGTTGATTACTATTC, the PBM binding z-score was 4.73.
Sequence GTACCAAGATGAATAGGTCGTTGATGAGTAGGCG has a PBM binding z-score of -0.0191.
TGATATAGGTAAAGGTGAAAGTCGAACGATATGA gave a PBM binding z-score of 0.866.
In the case of TCTTGTAGATCAAAGGATAAGAAAGCCGAAGCCT, the PBM binding z-score is reported as 0.22.
With ACTAGTTGGTCAGCTGAGGTCAAACACAATTCGG the PBM binding z-score was 4.9.
For CCTACTGGGCCAAGGTTATTGATCAGTCAAAGCA, the PBM binding z-score was -0.0867.
With GTACCACGGTGAATAGGTCGTTGATGAGTAGGCG the PBM binding z-score was -0.0883.
Work on TCATATAGGCAAACAGGTGAAAGTCCGTAAGTTA yielded a PBM binding z-score of 0.719.
CCTACTGGGCCATTCAGAGGTGATTGATCATATG was tested, and the PBM binding z-score was -0.104.
Sequence CGTCCAAGGTCAATGCTAGGTCGGTGAAAGCATT has a PBM binding z-score of 4.11.
ATCTCTAGGTAACCAAGGTCAGTGAATGCCGAAC gave a PBM binding z-score of 3.67.
In the case of ATATGTAGGTTATGGGTCATTCAGGTTGGTTCGC, the PBM binding z-score is reported as 4.33.
Sequence ACTATTAGTTGAGACGAGGGCATCCGATAGGTTG has a PBM binding z-score of 0.918.
TAGCCTAGGTCATTCAGGGGACAGTATAGAAAGC was tested, and the PBM binding z-score was 3.56.
TCTATTAGTTGATTAGGCCAACCGAAACAGCGGA was tested, and the PBM binding z-score was 0.618.
AATACAGGGTCATCGTAGGCCAGTGTACGCACAG showed a PBM binding z-score of 5.18.
ACAGACAGGTGATGAAGGTAACTCATGCTATCAT gave a PBM binding z-score of 0.111.
For TAGCCTAGGTCAGATCGGGCCAGAATACGCTATA, the PBM binding z-score was 0.522.
Sequence CGAACGAGGGCATGGGTTGATAGCAAATGCCGAT has a PBM binding z-score of 1.45.
In the case of CAAACTTGGTCACCGGAAGGTCAAAGTCCGCATG, the PBM binding z-score is reported as 3.88.
With CGAACTAGGTGAGAACAGGACAGTGAAGGATGAT the PBM binding z-score was -0.123.
ATATGTAGGTTAAGGCTCATTCAGGTTGGTTCGC showed a PBM binding z-score of 0.395.
